Results as given in PubChem BioAssay (NCI).
The panel holds about 79,000 compounds, 15% with a hit somewhere; the sample as a whole holds those more often. Unmarked numbers belong to inactive results. Activity calls are given as the source filed them. Rule as the data show it: active = growth inhibition above about 70%; inactive = the rest.

Experiments:
[1] = NCI Yeast Anticancer Drug Screen. Data for the wt1 strain (AID 149);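 also: 0% = growth of vehicle-treated wt1 cultures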; details: S. cerevisiae wt1 strain (SPY 50644) growth inhibition, stronger effect = higher value
Procedure, shortened: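 Vehicle-normalised growth inhibition; strain wt1; compound exposure.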

[2] = NCI Yeast Anticancer Drug Screen. Data for the rad50EPP+ strain (AID 151);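 also: 0% = growth of vehicle-treated control cultures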; details: S. cerevisiae rad50 mutant strain, stronger effect = higher value
Procedure, shortened: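 In this screen, rad50EPP+ yeast were exposed to compounds. Growth inhibition was scored against vehicle-treated controls.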

[3] = NCI Yeast Anticancer Drug Screen. Data for the mgt1 strain (AID 153); details: S. cerevisiae mgt1 mutant growth inhibition, stronger effect = higher value
Procedure, shortened: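 mgt1 strain exposed; growth vs vehicle control recorded as inhibition.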

[4] = NCI Yeast Anticancer Drug Screen. Data for the rad50 strain (AID 155);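 also: 0% = growth of vehicle-only cultures of the same strain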; details: S. cerevisiae rad50 strain growth inhibition, stronger effect = higher value
Procedure, shortened: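 A DNA repair-deficient yeast mutant serves as the test organism; compound-induced growth inhibition is calculated against vehicle-treated cells.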

[5] = NCI Yeast Anticancer Drug Screen. Data for the mec2-1 strain (AID 157); details: S. cerevisiae mec2-1 strain, stronger effect = higher value
Procedure, shortened: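 Vehicle-treated cultures served as reference for growth inhibition of compound-exposed mec2-1 yeast.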

[6] = NCI Yeast Anticancer Drug Screen. Data for the rad14 strain (AID 159);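 also: 0% = growth of vehicle-treated control cultures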; details: S. cerevisiae rad14 strain growth inhibition, stronger effect = higher value
Procedure, shortened: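 Vehicle-treated cultures served as the baseline for growth inhibition of a DNA repair-mutant yeast strain exposed to each compound.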

[7] = NCI Yeast Anticancer Drug Screen. Data for the sgs1 mgt1 strain (AID 161);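 also: 0% = growth of cultures given vehicle only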; details: S. cerevisiae sgs1 mgt1 strain, stronger effect = higher value
Procedure, shortened: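 Test agents were incubated with a DNA-repair-mutant yeast strain. Growth was then read and compared against vehicle-treated controls.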

[8] = NCI Yeast Anticancer Drug Screen. Data for the CLN2oe strain (AID 163);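 also: 0% = growth of vehicle-only control cultures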; details: S. cerevisiae CLN2oe strain, stronger effect = higher value
Procedure, shortened: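 Inhibition relative to vehicle-treated yeast is reported. Cells: strain with genetic alteration in cell-cycle control, grown with compound.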

[9] = NCI Yeast Anticancer Drug Screen. Data for the cln2 rad14 strain (AID 165);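 also: 0% = growth equal to vehicle treated cultures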; details: S. cerevisiae cln2 rad14 strain, stronger effect = higher value
Procedure, shortened: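 Each compound was tested on cln2 rad14 yeast. Inhibition of growth was calculated against vehicle-exposed controls.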

[10] = NCI Yeast Anticancer Drug Screen. Data for the bub3 strain (AID 167); details: S. cerevisiae bub3 mutant strain, stronger effect = higher value
Procedure, shortened: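 Inhibition values come from growth of compound-treated mutant yeast normalised to vehicle-treated controls.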

[11] = NCI Yeast Anticancer Drug Screen. Data for the wt2 strain (AID 169);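 also: 0% = growth of vehicle-treated yeast cultures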; details: S. cerevisiae wt2 strain growth inhibition, stronger effect = higher value
Procedure, shortened: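 Inhibition of yeast growth was determined after compound treatment, normalised to controls receiving only vehicle.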

[12] = NCI Yeast Anticancer Drug Screen. Data for the mlh1 strain (AID 171);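 also: 0% = growth of vehicle-treated control cultures of the same strain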; details: S. cerevisiae mlh1 strain growth inhibition, stronger effect = higher value
Procedure, shortened: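 Vehicle-normalised growth inhibition of a repair- or checkpoint-altered yeast strain following compound treatment.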

[13] = NCI Yeast Anticancer Drug Screen. Data for the sgs1 strain (AID 173);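 also: 0% = growth of vehicle-only control cultures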; details: S. cerevisiae sgs1 mutant, stronger effect = higher value
Procedure, shortened: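 Screen format: yeast with repair or checkpoint alterations, compound exposure, growth read relative to vehicle.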

[14] = NCI Yeast Anticancer Drug Screen. Data for the mlh1 rad18 strain (AID 175); details: S. cerevisiae mlh1 rad18 strain growth inhibition, stronger effect = higher value
Procedure, shortened: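 Vehicle-treated cultures served as the reference for growth inhibition in a yeast strain carrying DNA damage repair alterations exposed to each compound.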

[15] = NCI Yeast Anticancer Drug Screen. Data for the rad18 strain (AID 177); details: S. cerevisiae rad18 mutant growth inhibition, stronger effect = higher value
Procedure, shortened: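 Test articles were incubated with altered yeast defective in DNA damage repair. Results are given as inhibition of growth versus vehicle.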

[16] = at 5.0 µM (retest, dose inferred, filed as 0.5)
[17] = at 50.0 µM (retest, dose inferred, filed as 5.0)

Structure (SMILES): CCCCN(CCCC)CCSc1ccc(Cl)cc1
- growth inhibition ([1]; at 1.2 µM): -1%
- growth inhibition ([1]; at 3.7 µM): 7%
- growth inhibition ([1]; at 11.0 µM): 12%
- growth inhibition ([1]; at 33.0 µM): 31%
- growth inhibition ([1]; at 100.0 µM): 93% (active)
- growth inhibition ([2]; at 1.2 µM): -10%
- growth inhibition ([2]; at 3.7 µM): -20%
- growth inhibition ([2]; at 11.0 µM): 13%
- growth inhibition ([2]; at 33.0 µM): 35%
- growth inhibition ([2]; at 100.0 µM): 55%
- growth inhibition ([3]; at 1.2 µM): -4%
- growth inhibition ([3]; at 3.7 µM): -8%
- growth inhibition ([3]; at 11.0 µM): -5%
- growth inhibition ([3]; at 33.0 µM): -5%
- growth inhibition ([3]; at 100.0 µM): 73% (active)
- growth inhibition ([4]; at 1.2 µM): -18%
- growth inhibition ([4]; at 3.7 µM): -20%
- growth inhibition [4, 16]: 2%
- growth inhibition ([4]; at 11.0 µM): -15%
- growth inhibition ([4]; at 33.0 µM): 28%
- growth inhibition [4, 17]: 18%
- growth inhibition ([4]; at 50.0 µM): 87.3% (active)
- growth inhibition ([4]; at 100.0 µM): 96% (active)
- growth inhibition ([5]; at 1.2 µM): -5%
- growth inhibition ([5]; at 3.7 µM): -5%
- growth inhibition [5, 16]: 3%
- growth inhibition ([5]; at 11.0 µM): -7%
- growth inhibition ([5]; at 33.0 µM): -8%
- growth inhibition [5, 17]: 66%
- growth inhibition ([5]; at 50.0 µM): 94.7% (active)
- growth inhibition ([5]; at 100.0 µM): 92% (active)
- growth inhibition ([6]; at 1.2 µM): 3%
- growth inhibition ([6]; at 3.7 µM): -5%
- growth inhibition ([6]; at 11.0 µM): 0%
- growth inhibition ([6]; at 33.0 µM): 12%
- growth inhibition ([6]; at 100.0 µM): 92% (active)
- growth inhibition [7, 16]: 2%
- growth inhibition [7, 17]: 70% (active)
- growth inhibition ([7]; at 50.0 µM): 82.4% (active)
- growth inhibition ([8]; at 1.2 µM): -12%
- growth inhibition ([8]; at 3.7 µM): -12%
- growth inhibition ([8]; at 11.0 µM): -13%
- growth inhibition ([8]; at 33.0 µM): -11%
- growth inhibition ([8]; at 100.0 µM): 59%
- growth inhibition [9, 16]: 0%
- growth inhibition [9, 17]: 4%
- growth inhibition ([9]; at 50.0 µM): 79.4% (active)
- growth inhibition ([10]; at 1.2 µM): -9%
- growth inhibition ([10]; at 3.7 µM): -5%
- growth inhibition [10, 16]: 5%
- growth inhibition ([10]; at 11.0 µM): -7%
- growth inhibition ([10]; at 33.0 µM): 3%
- growth inhibition [10, 17]: 43%
- growth inhibition ([10]; at 50.0 µM): 94.5% (active)
- growth inhibition ([10]; at 100.0 µM): 92% (active)
- growth inhibition ([11]; at 1.2 µM): -5%
- growth inhibition ([11]; at 3.7 µM): 3%
- growth inhibition ([11]; at 11.0 µM): 13%
- growth inhibition ([11]; at 33.0 µM): 45%
- growth inhibition ([11]; at 100.0 µM): 97% (active)
- growth inhibition ([12]; at 1.2 µM): -14%
- growth inhibition ([12]; at 3.7 µM): -11%
- growth inhibition ([12]; at 11.0 µM): -9%
- growth inhibition ([12]; at 33.0 µM): 17%
- growth inhibition ([12]; at 100.0 µM): 91% (active)
- growth inhibition ([13]; at 1.2 µM): -10%
- growth inhibition ([13]; at 3.7 µM): -7%
- growth inhibition ([13]; at 11.0 µM): 10%
- growth inhibition ([13]; at 33.0 µM): 42%
- growth inhibition ([13]; at 100.0 µM): 95% (active)
- growth inhibition [14, 16]: 3%
- growth inhibition [14, 17]: 80% (active)
- growth inhibition ([14]; at 50.0 µM): 88.2% (active)
- growth inhibition ([15]; at 1.2 µM): -8%
- growth inhibition ([15]; at 3.7 µM): -11%
- growth inhibition ([15]; at 11.0 µM): -7%
- growth inhibition ([15]; at 33.0 µM): 2%
- growth inhibition ([15]; at 100.0 µM): 89% (active)

Structure (SMILES): O=C1C=CC(=C(c2ccccc2)c2ccccc2)c2ccccc21
- growth inhibition ([1]; at 1.2 µM): 0%
- growth inhibition ([1]; at 3.7 µM): 1%
- growth inhibition ([1]; at 11.0 µM): 1%
- growth inhibition ([1]; at 33.0 µM): 2%
- growth inhibition ([1]; at 100.0 µM): 4%
- growth inhibition ([4]; at 1.2 µM): 7%
- growth inhibition ([4]; at 3.7 µM): 7%
- growth inhibition [4, 16]: 25%
- growth inhibition ([4]; at 11.0 µM): -1%
- growth inhibition ([4]; at 33.0 µM): 8%
- growth inhibition [4, 17]: 91% (active)
- growth inhibition ([4]; at 50.0 µM): -6.5%
- growth inhibition ([4]; at 100.0 µM): 10%
- growth inhibition ([5]; at 1.2 µM): 0%
- growth inhibition ([5]; at 3.7 µM): -1%
- growth inhibition [5, 16]: -1%
- growth inhibition ([5]; at 11.0 µM): 1%
- growth inhibition ([5]; at 33.0 µM): -1%
- growth inhibition [5, 17]: 89% (active)
- growth inhibition ([5]; at 50.0 µM): 15.1%
- growth inhibition ([5]; at 100.0 µM): 2%
- growth inhibition ([6]; at 1.2 µM): 5%
- growth inhibition ([6]; at 3.7 µM): 2%
- growth inhibition ([6]; at 11.0 µM): -2%
- growth inhibition ([6]; at 33.0 µM): 1%
- growth inhibition ([6]; at 100.0 µM): -2%
- growth inhibition [7, 16]: 43%
- growth inhibition [7, 17]: 93% (active)
- growth inhibition ([7]; at 50.0 µM): 6.15%
- growth inhibition ([8]; at 1.2 µM): -1%
- growth inhibition ([8]; at 3.7 µM): -3%
- growth inhibition ([8]; at 11.0 µM): -9%
- growth inhibition ([8]; at 33.0 µM): -8%
- growth inhibition ([8]; at 100.0 µM): -9%
- growth inhibition [9, 16]: 25%
- growth inhibition [9, 17]: 86% (active)
- growth inhibition ([9]; at 50.0 µM): -44.3%
- growth inhibition ([10]; at 1.2 µM): 0%
- growth inhibition ([10]; at 3.7 µM): 1%
- growth inhibition [10, 16]: 53%
- growth inhibition ([10]; at 11.0 µM): 3%
- growth inhibition ([10]; at 33.0 µM): 9%
- growth inhibition [10, 17]: 92% (active)
- growth inhibition ([10]; at 50.0 µM): 25.1%
- growth inhibition ([10]; at 100.0 µM): 21%
- growth inhibition ([11]; at 1.2 µM): -6%
- growth inhibition ([11]; at 3.7 µM): -4%
- growth inhibition ([11]; at 11.0 µM): 0%
- growth inhibition ([11]; at 33.0 µM): -4%
- growth inhibition ([11]; at 100.0 µM): -3%
- growth inhibition ([12]; at 1.2 µM): 2%
- growth inhibition ([12]; at 3.7 µM): 0%
- growth inhibition ([12]; at 11.0 µM): -3%
- growth inhibition ([12]; at 33.0 µM): 1%
- growth inhibition ([12]; at 100.0 µM): 0%
- growth inhibition ([13]; at 1.2 µM): -11%
- growth inhibition ([13]; at 3.7 µM): -25%
- growth inhibition ([13]; at 11.0 µM): -10%
- growth inhibition ([13]; at 33.0 µM): 10%
- growth inhibition ([13]; at 100.0 µM): 18%
